According to PubChem BioAssay AID651819 (National Center for Advancing Translational Sciences (NCATS), 2012):
About 1,100 (0.31%) of roughly 360,000 compounds were called active. For the sample, actives were picked, then their nearest neighbours and some compounds at random. Values without a mark were called inactive. Rule as the data show it: active = activity change below about -30%; inactive = the rest.

The molecules below were run on cytosolic chaperonin (CCT/TRiC complex) (assay: High-Throughput Screening for Modulators of Cytosolic Chaperonin Activity). Details: purified chaperonin ATPase assay, HTRF ADP detection, 30 min; hits give low values.
Source text: The eukaryotic chaperonin named TRiC (for TCP-1 ring complex), also called CCT (for chaperonin containing TCP1), is an essential and conserved chaperone required for the folding and activation of 10-15% of the proteins encoded by the human genome. […] Despite its central role in cellular folding, little is known about TRiC mechanism and mode of substrate binding. Currently, no specific TRiC inhibitors are available. Given the early promise of other chaperone-directed inhibitors as cancer therapeutics (e.g. HSP90 inhibitors), inhibitors of TRiC activity may also selectively target transformed cells and have potential use as therapeutics for cancer.
To this end, a miniaturized assay was developed to screen against the Molecular Libraries Small Molecule Repository (MLSMR).
NIH Chemical Genomics Center [NCGC]
NIH Molecular Libraries Probe Centers Network [MLPCN]
Assay Submitter (PI): Judith Frydman, Stanford University
1.5 uL/well TRiC enzyme suspended in buffer (30 mM TRIS pH7.4, 100 mM KCl, 5 mM MgCl2, 1 mM DTT) was added with BioRAPTR FRD dispenser at 40 nM or 20 nM (based on the enzymatic activity of used batches) final concentration to a white solid bottom medium binding 1536-well plate (Greiner Bio-One, Monroe, NC), and quickly spanned down. 23 nl/well of compound solutions in DMSO were added with a pintool transfer (Kalypsis, San Diego, CA) at a single 76 uM final concentration. Next, 1.5 µl/well ATP was dispensed with BioraptR at 10 uM final concentration after which the plates were incubated at 37 deg C for 30 min. HTRF(R) Transcreener(R) ADP (Cisbio US, Bedford, MA) detection reagents were prepared accordingly to the protocol and dispensed into the plate (1.5 uL/well each), incubated for 30 min at ambient temperature. Then, the plates were read using Envision reader with excitation at 330nm and emission at 615nm (Eu(3)-Cryptate donor signal) and 665nm (d2 acceptor signal). The ratio of […] was calculated for each well.
% is scaled to controls: 0 for no effect and ±100 for the full control effect.

| SMILES | activity change |
| --- | --- |
| O=C1NC(=O)C(C/C=C/c2ccccc2)C(=O)N1 | -117% (active) |
| Nc1ccc([N+](=O)[O-])cc1 | -35.1% (active) |
| CCOC(=O)c1c(C)c(C(=O)N2CCC3(CC2)OCCO3)c(C)n1CC | -3.47% |
| Cc1ccc(Cn2nnnc2CN2CCC(n3nnc4ccccc43)CC2)cc1 | -0.0525% |
| COc1ccc(CCn2c(O)c(C=NC3CC3)c(=O)[nH]c2=O)cc1OC | -0.86% |
| CSC1=NP(=S)(SC)N(C)c2nc3n(c21)CCC3 (stereo not given) | -0.177% |
| CC(=O)Cc1ccc(OC(C)C)cc1 | -4.19% |
| CC(C)(C)c1ccc(OC(=O)N2CCCCC2)cc1 | -0.84% |
| COCCNC(=O)CN1C2CCC1CC(O)(c1cccnc1)C2 (stereo not given) | 0.503% |
| O=C1NC(=O)C(Cc2ccccc2)C(=O)N1 | -0.218% |
